For 70 molecules, activity change, negative = inhibition results are on record in PubChem BioAssay AID624133 (Broad Institute, 2012).

Out of some 1,600 compounds screened, about 1,300 (81%) were called active. No rule for the calls is given here. The set was probably picked from earlier hits. Not all results are given here. Potency and affinity values are given separately.

The nature of the experiment: control 3'UTR Renilla luciferase suppression, dose response, counter-screen for Shn3 inhibitor project, cell-based, Clone20-Shn3RL, cherry-picked (AID 624133).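 Also: 0% = neutral control wells and -100% = positive control wells.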 To be noted: Clone20-Shn3RL cells, Renilla luciferase luminescence, 24 h; at 35 µM (top of the series) unless noted. For orientation: A counterscreen serves to expose hits that act by an unwanted route or on another target.
In the case of `CN(C)c1ccc(/C=C/c2ccc3ccccc3n2)cc1`, the activity change, negative = inhibition was 117%.
The value for `Fc1ccccc1N1CCN(Cc2nc(-c3ccccc3)no2)CC1` was -87.1%.
Under `O=C(Nc1ccc([N+](=O)[O-])cc1)C(=O)Nc1cccc(C(=O)O)c1` stands 43.3%; under `COc1ccc(NS(=O)(=O)c2ccc(-c3cnc(C4CC4)o3)cc2)cc1OC`, 40%.
The value for `Cc1oc(=O)c(NC(=O)c2ccc(Cl)cc2)cc1C(=O)c1ccccc1` was -75%; that for `O=C(CN1C(=O)c2ccccc2S1(=O)=O)c1ccc2c(c1)OCCCO2` was -16.7%; that for `O=C(CN1C(=O)c2ccccc2S1(=O)=O)c1ccc(Cl)cc1Cl` was -103%.
`CC1CCN(C(=O)c2ccc(N3C(=O)C4CCC(C)CC4C3=O)cc2)CC1` (stereo not given): the activity change, negative = inhibition stood at 27.8%.
The value for `CCN(CC)C(=O)[C@H]1C[C@H](CC(=O)NC/C=C(\C)CCC=C(C)C)C(=O)N2CCc3c([nH]c4cc(CCC(=O)N(C)C)ccc34)[C@]12C` was -16.7%.
Under `O=C(Nc1nc(-c2ccccc2)cs1)C1CCCCN1S(=O)(=O)c1ccccc1` (stereo not given) stands -104%.
The value for `COc1ccc(C(=O)NNC(=O)c2cccc(S(=O)(=O)N3CCOCC3)c2)cc1` was 19.6%.
Turning to `O=C(O)C1(Nc2ccccc2Cl)CCCC1`, the activity change, negative = inhibition is -15%.
Under `Cc1cc(C(=O)Cn2cnc3cc(F)ccc3c2=O)c(C)n1C1CC1` stands -16.7%; under `Cc1ccc(C(=O)Nc2ccc3c(c2)C(=O)N(CC2CCCO2)C3=O)cc1` (stereo not given), 80%.
The value for `CC(C)NCC(O)COc1cccc2ccccc12` (stereo not given) was -29%; that for `COc1ccc(S(=O)(=O)N2CCOCC2)cc1NC(=O)COC(=O)CC1CC2CCC1C2` (stereo not given) was 50%; that for `COc1cc(NS(=O)(=O)c2ccc(C)cc2C)cc(OC)c1OC` was -27.3%.
Turning to `CCCC(c1nnnn1Cc1ccc(OC)cc1)N1CCN(c2ccccc2)CC1` (stereo not given), the activity change, negative = inhibition is 117%.
The value for `C=CCOC(=O)C1=C(C)N=C2SCCC(=O)N2C1c1cccs1` (stereo not given) was -29.2%; that for `CCO[C@@H]1OC(C(=O)NC2CC2)=C[C@H](c2coc3ccccc3c2=O)[C@H]1CCCO` was 120%.
With `Cc1ccc(S(=O)(=O)N2CCCCC2)cc1NS(=O)(=O)c1ccccc1F`, the activity change, negative = inhibition came out at 200%.
The value for `COc1ccccc1C(=O)Nc1nc2ccccc2[nH]1` was 43.3%; that for `CN(C)c1ccc(/C=C/c2nc3ccccc3s2)cc1` was 27.8%.
The value for `COc1ccc(N(C)C(=O)c2ccc3snnc3c2)cc1` was -52.1%; that for `O=C1CCc2cccc(O)c2N1` was -23.2%; that for `Cc1c(CCOC(=O)CC23CC4CC(CC(C4)C2)C3)sc[n+]1CC(=O)c1ccc(Br)cc1` was -59.3%.
The value for `CN(C)CCN1C(=O)c2cccc3cc([N+](=O)[O-])cc(c23)C1=O` was 310%; that for `CSc1cccc(NC(=O)N2CCCC(CNS(=O)(=O)Cc3ccccc3)C2)c1` (stereo not given) was 62.5%.
Turning to `CCN(CC)c1ccc2c(c1)oc(=O)c1c(Cl)cc(=O)oc12`, the activity change, negative = inhibition is -33.3%.
The value for `Cc1cccc(N2CCN(C(=S)Nc3ccc4nc(N5CCN(C)CC5)cc(C)c4c3)CC2)c1C` was 22.7%.
For `O=c1c2ccccc2c(C=Nc2ccccc2O)c(O)n1-c1nccs1`, the activity change, negative = inhibition is -2.5%.
As to `Cc1ccc(-c2cn3cc(C)ccc3n2)cc1`, the activity change, negative = inhibition came out at 10%.
The value for `CC(C)CC(NC(=O)c1ccc(Cl)cc1)C(=O)OCC(=O)c1ccc2c(c1)NC(=O)CO2` (stereo not given) was -16.7%; that for `CN1CCN(c2ccc(-c3ccc4ccccc4n3)cc2)CC1` was -31.9%.
The value for `CC(C)(C)n1nnnc1C(c1cccs1)N1CCCC2(CCCCC2)C1` (stereo not given) was 54.2%.
Under `O=C(CSc1nc(C(F)(F)F)cc(=O)[nH]1)N1CCCC1` stands 231%.
Turning to `CC(=O)N(CCc1ccccc1)c1ccc2c(c1)C1CC2CCN1C(=O)OCc1ccccc1` (stereo not given), the activity change, negative = inhibition is -90.9%.
Under `COc1ccc(NS(=O)(=O)c2cccc(NC(=O)c3ccc(S(=O)(=O)N4CCCCCC4)cc3)c2)cc1` stands 11.9%.
Under `COc1ccc(NS(=O)(=O)c2ccc(N3CCOCC3)c(N)c2)cc1` stands -21.1%; under `C=CCn1c(C)cc(C2=NNC(=NCC)SC2)c1C`, -16.7%.
Under `NC(=O)NC(CC(=O)NCCc1ccccn1)c1ccccc1Cl` (stereo not given) stands -110%; under `S=c1[nH]nc(COc2cccc3ccccc23)n1Cc1ccccc1`, -87.5%.
`CC(C)(C)C(=O)Nc1ccc(NC(=O)c2ccco2)nc1`: the activity change, negative = inhibition came to 8.33%.
Under `CCOC(=O)C1=C(C)N(CCCC(=O)O)C(=O)NC1c1ccc2ccccc2c1` (stereo not given) stands -30%.
Regarding `Cc1ccc(C(=O)N2CCN(C)CC2)cc1S(=O)(=O)N1CCCCCC1`, the activity change, negative = inhibition stood at 65.3%.
The value for `CCN(CC)C(=S)Sc1c(-c2ccccc2)c2cc(Cl)ccc2[nH]c1=O` was 16.7%; that for `CC(C)(C)C(=O)Nc1cc2nn(-c3ccccc3)nc2cc1Cl` was 52.1%.
The value for `COc1ccc(OC)c(NC(=O)COC(=O)c2c3c(nc4ccccc24)CCCC3)c1` was 40%.
Under `COc1cc(Nc2nc(-c3ccccc3)c3cc(C)ccc3n2)cc(OC)c1OC` stands 16.7%; under `Cc1ccc(S(=O)(=O)N2CCC3(CC2)OCCN3S(=O)(=O)c2c(C)cc(C)cc2C)cc1`, -13.6%.
Regarding `O=C(CSc1nc2[nH]ncc2c(=O)[nH]1)Nc1ccccc1C(F)(F)F`, the activity change, negative = inhibition was -108%.
In the case of `Cc1csc(=O)n1CCC(=O)N(C)Cc1c(F)cccc1Cl`, the activity change, negative = inhibition came to 75%.
Under `CN(C)c1ncnc2c1C(c1ccccc1)C(C)(C)O2` (stereo not given) stands -22.2%.
Regarding `O=C(OCc1ccccc1)N(CCCCN(CCCNCc1ccccc1)C(=O)OCc1ccccc1)CCCNCc1ccccc1`, the activity change, negative = inhibition came out at 20%.
The value for `COc1ccc(-c2noc(CCCCC(=O)N3CCN(c4cc(C)ccc4C)CC3)n2)cc1` was -30%; that for `C=CC[C@H](CC(=O)N(CCO)Cc1ccccc1)C(=O)NC[C@H](OC(=O)[C@@H](CC=C)Cc1ccc(F)cc1)c1ccccc1` was -75%; that for `CCS(=O)(=O)c1ccc2oc(SCC(=O)N3CCCCC3)nc2c1` was 35%.
As for `CSc1nc(N2CCN(Cc3ccc4c(c3)OCO4)CC2)c2ccccc2n1`, the activity change, negative = inhibition is -16.7%.
In the case of `Cc1ccc(NC(=O)c2oc3ccccc3c2COC(C)C)cc1S(=O)(=O)N1CCOCC1`, the activity change, negative = inhibition is 25%.
The value for `O=C(CSc1nc2c(c(=O)n1-c1ccc(Br)cc1)SCC2)NCc1ccco1` was 29.2%; that for `Cc1ccc(CNC(=O)CSc2c3c(nc4ccc(Cl)cc24)CCCC3)o1` was 106%; that for `CC(C)c1c(O)c2c(n(-c3ccccc3)c1=O)CCCC2` was -21.1%.
The value for `O=C(Nc1cccc(S(=O)(=O)NC2=NCCC2)c1)C1CC(=O)N(c2ccc3c(c2)OCCO3)C1` (stereo not given) was -66.7%; that for `C[C@@H]1CC=C[C@H]2[C@H]1C(=O)N(Cc1ccccc1)[C@H]2c1cccc([N+](=O)[O-])c1` was 162%; that for `COc1cc(NC(=O)c2cc3c(Cl)nc4ccccc4c3s2)cc(OC)c1OC` was 60%.
Under `O=C(Nc1ccc(Cl)c(Cl)c1)c1cccc(S(=O)(=O)NCc2cccnc2)c1` stands -10%.
For the molecule `Cc1ccc(NC(=O)C2CCC(C(C)(C)C)CC2)cc1S(=O)(=O)N1CCOCC1` (stereo not given), the activity change, negative = inhibition is -100%.
Under `O=C(NNc1ccccc1)C(=O)NNS(=O)(=O)c1ccc(CCCl)cc1` stands 90%; under `CCCc1nc2c(=O)n(C)c(=O)nc-2n(C)n1`, 71.8%; under `COc1ccc(CNC(=O)C(C)n2ccc3cc(S(=O)(=O)N4CCCCCC4)ccc32)cc1` (stereo not given), 12.2%.
